Screening results as filed in PubChem BioAssay.
ssDAF12 agonist: activates DAF-12 receptor from parasite S. stercoralis | AID 652126 | actives 1% (n = 370,000) | HEK293 ssDAF-12/GRIP1 lit1-tk-luc reporter, luminescence; % of 3 µM dafachronic acid response | activation, % at 6.8 µM;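 active means activation above the mean over all tested compounds plus 3 SD, cut at about 0.9% in these data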;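 further: 0% = DMSO-only wells and 100% = 3 µM delta7-dafachronic acid wells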
DAX1 inh-1: blocks DAX1 repression of SF-1 activated StAR promoter; HEK293T StAR-luciferase reporter, SF-1/DAX-1 repression relief; inhibition, % at 6.8 µM; actives 1.1% (n = 370,000);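 active means inhibition above the mean over all tested compounds plus 3 SD, cut at about 3.6% in these data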;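 further: 0% = DAX-1 cells with DMSO and 100% = cells lacking DAX-1 with DMSO; higher inhibition means more luminescence from relief of DAX-1 repression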
DAX1 inh-2: inhibits human nuclear receptor DAX1. inhibition, % at 6.75 µM. AID 504766. HEK293 Gal4-DAX1 luciferase reporter, luminescence. actives 0.99% (n = 340,000). P51843;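 active means inhibition above the mean over all tested compounds plus 3 SD, cut at about 4.2% in these data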;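 further: 0% = DAX1-transfected cells with DMSO and 100% = empty-vector control cells with DMSO; inhibition shows as a rise in luminescence from relieved DAX1 repression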
hgDAF-12 ag: hgDAF-12 agonism, primary luciferase screen; actives 1.8% (n = 370,000); HEK293 GAL4-hgDAF12 UAS-luciferase reporter, agonist luminescence; normalized to butyrate control; activation, % at 6.8 µM;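 active means activation above a cutoff set at the mean of all screened compounds plus 3 SD, cut at about 10% in these data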;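 further: 0% = DMSO wells and 100% = sodium butyrate wells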
hcDAF12 agonist: H. contortus DAF-12 activation, primary screen; HEK293 hcDAF-12 lit1-tk-luc reporter, luminescence; 0% DMSO, 100% Δ7-dafachronic acid; activation, % at 6.8 µM; actives 1.4% (n = 370,000);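 active means activation above the mean of all tested compounds plus 3 SD, cut at about 5.5% in these data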;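 further: 100% = response to 3 µM Δ7-dafachronic acid high control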
DAX1 conf: NR0B1 (human) inhibition, confirmation | HEK293T StAR-promoter luciferase reporter, SF-1/DAX-1 repression | shares compounds with DAX1 inh-1 | actives 87% (n = 2,400) | inhibition, % at 6.8 µM | AID 652134;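 active means inhibition above the average of every tested compound plus 3 SD, cut at about 3.8% in these data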;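 further: 0% = DAX-1 cells with DMSO and 100% = no DAX-1 control cells with DMSO; active compounds raise luminescence by relieving repression of the StAR reporter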
SF1 mutant ctr: counter-screen for DAX1 inhibitors: nonselective inhibitors with SF-1 AF2 mutant; HEK293 StAR-luciferase, luminescence; AID 652136; inhibition, % at 6.8 µM; actives 78% (n = 2,400); shares compounds with DAX1 inh-1;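 active means inhibition above the mean of all tested compounds plus 3 SD, cut at about 3% in these data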;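 further: 0% = DAX-1 transfected cells with DMSO and 100% = cells without DAX-1 with DMSO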
LXR ag: counter-screen for hcDAF-12 agonists: agonists of human LXR-beta. shares compounds with hcDAF12 agonist. HEK293 Gal4-LXR tk-luc reporter, luminescence, 24 h; normalized: DMSO 0%, positive control 100%. AID 743027. 3,400 tested, under 10 active. activation, % at 6.8 µM;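 active means mean percent activation of the reporter above a cutoff set as the average over tested compounds plus their standard deviation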
Target sequence (P55055 whole entry, looked up, the tested form may be a part): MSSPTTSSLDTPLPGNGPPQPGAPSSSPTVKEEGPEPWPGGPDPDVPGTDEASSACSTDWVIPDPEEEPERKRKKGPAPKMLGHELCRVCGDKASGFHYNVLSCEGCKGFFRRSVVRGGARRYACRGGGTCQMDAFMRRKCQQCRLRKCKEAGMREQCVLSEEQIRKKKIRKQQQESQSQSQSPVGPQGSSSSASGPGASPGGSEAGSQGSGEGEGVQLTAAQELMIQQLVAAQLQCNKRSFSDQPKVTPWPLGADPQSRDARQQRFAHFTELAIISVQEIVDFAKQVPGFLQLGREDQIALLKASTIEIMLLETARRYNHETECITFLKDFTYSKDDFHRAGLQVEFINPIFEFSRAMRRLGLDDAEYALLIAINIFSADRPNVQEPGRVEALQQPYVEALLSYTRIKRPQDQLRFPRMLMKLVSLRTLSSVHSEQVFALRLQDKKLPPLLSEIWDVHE
hcDAF12 conf: hcDAF-12 agonism, confirmation assay; shares compounds with hcDAF12 agonist; HEK293 hcDAF-12 lit1-tk-luc reporter, luminescence; % of Δ7-dafachronic acid response; activation, % at 6.8 µM; actives 61% (n = 3,400); AID 743032;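 active means mean activation across triplicate tests above the threshold derived from the earlier primary screen, cut at about 5.5% in these data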;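 further: 0% = DMSO only wells and 100% = 3 µM Δ7-dafachronic acid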
hgDAF12 conf: hgDAF-12 agonism, confirmation assay | HEK293 GAL4-hgDAF12 luciferase reporter, agonist mode; percent of butyrate response | activation, % at 6.8 µM | AID 743050 | actives 80% (n = 3,300) | shares compounds with hgDAF-12 ag;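 active means mean activation over triplicate wells above the hit cutoff derived from the earlier primary screen, cut at about 11% in these data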;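 further: 0% = DMSO low control and 100% = 2 mM sodium butyrate high control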
LXR ag 2: activates human LXR-beta, counter-screen for DAF-12 agonists; shares compounds with hgDAF-12 ag; HEK293 Gal4-LXR luciferase reporter, 24 h; activation, % at 6.8 µM; 3,300 tested, under 10 active; AID 743051;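 active means mean activation of the triplicate above a set limit carried over from the primary screen, none filed active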
Active calls of the source: *; . = not tested or not shown. A selection: hits, their analogues and other compounds. The true share with any hit is near 4.1%.

SMILES	ssDAF12 agonist	DAX1 inh-1	DAX1 inh-2	hgDAF-12 ag	hcDAF12 agonist	DAX1 conf	SF1 mutant ctr	hgDAF12 conf	LXR ag 2	others
CCOC(=O)c1ccc(N/C=C/C(=O)c2ccco2)cc1	0	4.7*	2	15*	3	12*	7.1*	17*	1
Cc1cc(=O)nc2c3ccccc3n(CC(=O)NCCCN3CCOCC3)n12	.	.	1	.	.	.	.	.	.
COC(=O)C12C=C3CC(c4ccc(C(F)(F)F)cc4)=C3C(=O)N1Cc1[nH]c3ccccc3c1C2 (stereo not given)	-1	-4	.	-8	0	.	.	.	.
Cc1ccc(Nc2nc(-c3ccc(F)cc3)cs2)nc1	2.7*	2	6.4*	14*	18*	.	.	18*	1	LXR ag=1;hcDAF12 conf=11*
COc1ccc(C(=O)Nc2cccc(OC)c2)cc1	1.0*	5.4*	1	16*	4	14*	0	16*	1
O=S(=O)(c1ccc(NC(=S)Nc2ccc3c(c2)OCO3)cc1)N1CCOCC1	0	0	0	3	-1	.	.	.	.
CC(C)Cc1ccc(/C=C/C(=O)N2CCOCC2)cc1	1.4*	6.0*	3	16*	4	9.5*	5.2*	12*	1
Cc1ccc2nc(-c3ccc(NC(=O)CN(c4ccccc4C)S(C)(=O)=O)cc3)sc2c1	1.0*	4.8*	2	15*	4	8.0*	5.4*	20*	1
Cc1ccsc1/C=C/c1ccc2ccccc2n1	3.0*	5.0*	1	16*	23*	7.3*	2	15*	2	LXR ag=2;hcDAF12 conf=22*
CCn1c(C(C)NC(=O)c2cccs2)nc2ccccc21 (stereo not given)	-1	-1	0	0	4	.	.	.	.
Cc1ccc(C(O)c2ncc(-c3ccc(F)cc3)[nH]2)c(C)c1 (stereo not given)	-1	-1	.	-3	-1	.	.	.	.
CC(C)(C)C(=O)NC(=O)Nc1ccccc1C(F)(F)F	-1	0	2	-1	-1	.	.	.	.
Cc1ccc(NC(=O)c2cccc3cccnc23)cc1	2.7*	2	4	17*	8.8*	.	.	19*	1	LXR ag=1;hcDAF12 conf=10*
COCCCNC(=O)C[C@H]1C[C@@]2(C(=O)OC)C(=C[C@H](C(C)C)O[C@@H]2C2CC2)N(Cc2ccco2)C1=O	-2	-1	.	-3	-1	.	.	.	.
CCNC(=S)Nc1cccc(NC(=O)c2ccccc2O)c1	-1	0	-1	-1	1	.	.	.	.
O=c1cc(N2CCN(c3cccc(C(F)(F)F)c3)CC2)[nH]c(=O)n1-c1ccccc1	-1	.	.	4	0	.	.	.	.
CN1CC(O)([C@H](Cc2ccccc2)NC(=O)OC(C)(C)C)OCC1C(=O)NCc1cccc2ccccc12 (stereo not given in full)	-2	.	.	3	-2	.	.	.	.
O=C(c1ccccc1)N1CCC(=O)N1c1ccccc1	-2	0	1	4	-1	.	.	.	.
Nn1c(SCc2ccc([N+](=O)[O-])cc2)nnc1-c1n[nH]c2c1CCC2	-2	0	.	4	-1	.	.	.	.
S=C1NCCOc2ccccc21	0	0	.	7	2	.	.	.	.
Cc1ccc2nc(-c3ccc(NC(=O)COC(=O)c4ccc(Br)o4)cc3)sc2c1	3.0*	6.6*	5.7*	28*	18*	9.7*	4.2*	24*	1	LXR ag=2;hcDAF12 conf=13*
